Shown are actives, neighbours in structure and some others; about 2.2% of the full set was active somewhere.
TRPM1 prom inh – reduces MITF-dependent TRPM1 promoter luciferase signal; SK-MEL-5 TRPM1 promoter luciferase, 24 h; inhibition, % at 12.5 µM; hit rate 0.83% among 330,000; AID 488899;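 active means mean inhibition across replicates of 60% or more, whatever share of single replicates reaches that level; inconclusive means some that reach 60%, reason not given; inactive means mean inhibition across replicates below 60%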
EWS-Fli inh – inhibitors of EWS/Fli oncoprotein transcriptional activity; hit rate 0.67% among 350,000; inhibition, % at 12.6 µM; A673 NR0B1-luciferase reporter, viability-normalised;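 active means mean inhibition of at least 50% after viability correction, with every replicate also passing that limit; inconclusive means mean reaches 50% but only one of two replicates passes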;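 further: firefly luciferase signal divided by Alamar Blue viability fluorescence both relative to DMSO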
LGR2 inh – Drosophila LGR2 receptor signaling inhibition. HEK293 LGR2, CRE-luciferase, bursicon-stimulated, 4 h. inhibition, % at 9.99 µM. hit rate 0.35% among 380,000. AID 720647;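 active means drop in luminescence signal, shown as inhibition above about 50% in the replicate tests, limit read from the data, passing the limit was not always enough; inconclusive means probably only some replicates passing the limit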;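 further: agonist challenge used bursicon conditioned medium at about half maximal strength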
LMP1 NFkB inh – reduces LMP1-driven NF-kappaB luciferase signal. LMP1-induced NF-kappaB luciferase reporter cells, luminescence. inhibition, % at 12.5 µM. hit rate 0.69% among 350,000; in the data active means inhibition above about 41%; inconclusive means no clear call, values can overlap the other calls;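 further: 0% = neutral control wells and 100% = reference inhibitor control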
PGC1a acetyl inh – modulators of PGC1a acetylation; U2OS PGC1a acetylation, AlphaScreen anti-acetyl-lysine; with virally co-expressed GCN5 acetyltransferase; inhibition, % at 15.6 µM; hit rate 0.17% among 350,000;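 active means every replicate shows inhibition of at least 40%; inconclusive means mean inhibition at least 40% but some replicate below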;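 further: 0% = neutral control wells and 100% = positive control wells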
PAX8 reporter – PAX8 transcriptional activity inhibition; RMG-I TPO-luciferase reporter, SteadyGlo, 24 h; inhibition, % at 12.6 µM; hit rate 1.2% among 360,000; AID 652154;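 active means mean replicate inhibition at least 60% with every replicate also reaching 60%; inconclusive means only one of the two criteria is met; inactive means mean below 60% and not all replicates reaching 60%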;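 further: luciferase light reporting Pax8 driven TPO promoter activity; plate controls were median of neutral control wells for no effect and mitoxantrone controls for full effect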
* marks the source's active call; other numbers are inactive results; ? = inconclusive; nt = no result given.

SMILES | TRPM1 prom inh | EWS-Fli inh | LGR2 inh | LMP1 NFkB inh | PGC1a acetyl inh | PAX8 reporter
Cc1noc(C)c1S(=O)(=O)Nc1ccc2c(c1)C(=O)N([C@H](C)CO)C[C@H](C)[C@@H](CN(C)Cc1ccc(C(F)(F)F)cc1)OCCCC[C@H](C)O2 | nt | nt | 24 | nt | 26 | 72*
O=C(C[C@H]1CC[C@H]2[C@@H](COC[C@@H](O)CN2S(=O)(=O)c2cccc(Cl)c2)O1)Nc1ccccc1 | nt | -2 | 3 | nt | 4 | -8
C=CCn1c(Sc2ncc([N+](=O)[O-])s2)n[nH]c1=O | 82* | 37 | 6 | ? | 4 | 41
O=C1N(CCS(=O)(=O)c2ccccc2)Cc2ccccc2C[C@@]12N=C(c1ccc(OCCCO)cc1)O[C@H]2c1ccccc1 | nt | 6 | nt | nt | -15 | 94*
C[C@H](CO)N1C[C@H](C)[C@H](CN(C)Cc2ccc(C(=O)Nc3ccccc3N)cc2)OCCCC[C@H](C)Oc2ccc(N(C)C)cc2C1=O | nt | 9 | nt | nt | -18 | -19
COc1cccc(S(=O)(=O)N[C@@H]2CC[C@@H](CC(=O)NCc3ccc(F)cc3)O[C@@H]2CO)c1 | nt | 9 | 10 | nt | -23 | 8
C[C@@H]1CN([C@H](C)CO)C(=O)c2cc(-c3ccc(C(=O)N(C)C)cc3)cnc2O[C@@H]1CN(C)C | nt | -6 | 2 | nt | 6 | nt
Nc1nc(-c2cccs2)c(CC(=O)O)s1 | -2 | -8 | -16 | -13 | 6 | -33
Cc1ccc(CNC(=O)c2ccc(CS(=O)(=O)c3ccccc3)o2)cc1 | 1 | nt | 15 | -2 | 44* | -8
COc1cccc(OC)c1C1=CC(=O)C[C@H](c2ccc3c(c2)OCO3)C1 | 2 | 3 | 0 | -5 | 5 | 5
COc1ccc2cc3cc(C(=O)NCCc4ccc(OC)c(OC)c4)oc3nc2c1 | 65* | nt | nt | 32 | -9 | nt
CCOC(=O)N1CCN(C(=O)CSCC(=O)Nc2nc(-c3ccc(-c4ccccc4)cc3)cs2)CC1 | 41 | 4 | 51* | 31 | nt | -3
CCOC(=O)c1cccc(NC(=O)/C=C/c2ccc([N+](=O)[O-])cc2)c1 | 13 | 60* | 6 | 16 | nt | 7
Cc1sc2cc3c(c(C(=O)c4ccccc4)[n+]2c1C)-c1cccc2cccc-3c12 | nt | 30 | 65* | nt | nt | 86*
O=C(Nc1ccc(S(=O)(=O)N2CCCCCC2)cc1)c1[nH]ncc1[N+](=O)[O-] | 70* | nt | -21 | 2 | nt | 16
C[C@@H]1CN([C@@H](C)CO)S(=O)(=O)c2ccc(C#Cc3ccc(F)cc3)cc2O[C@@H]1CN(C)C(=O)CN(C)C | nt | 10 | 7 | nt | -3 | nt
CC(Oc1ccccc1)C(=O)Nc1nc(-c2ccccn2)cs1 (centres undefined) | 62* | 23 | 13 | 22 | nt | 57
N/C(=N\OC(=O)/C=C/c1ccccc1Cl)c1ccccn1 | 10 | 42 | 73* | 2 | nt | 19
CN1C(=O)c2cc(NC(=O)c3ccc(F)cc3)ccc2OC[C@@H]2O[C@H](CC(=O)O)CC[C@@H]21 | nt | 4 | -5 | nt | 2 | 5
COc1ccc(Br)cc1/C=C/C(=O)c1ccc(NC(C)=O)cc1 | 82* | ? | 95* | 4 | nt | 105*
C[C@@H]1CCCCO[C@@H](CN(C)CC2CCCCC2)[C@@H](C)CN([C@@H](C)CO)C(=O)c2cc(NC(=O)Nc3ccc(C(F)(F)F)cc3)ccc2O1 | nt | 65* | nt | nt | 8 | 100*
CCc1csc(N2[C@@H](C#N)[C@@H](c3ccccc3-c3cccc(F)c3)[C@@H]2CO)n1 | nt | 6 | 1 | nt | -5 | -11
C[C@@H]1CN([C@H](C)CO)C(=O)c2cccc(NC(=O)Nc3cccc4ccccc34)c2O[C@@H]1CN(C)S(=O)(=O)c1cccs1 | nt | -2 | 12 | nt | 8 | nt
CC(C)COC(=O)N(C)C[C@@H]1OCc2ccccc2-c2c(n(C)c3ccccc23)C(=O)N([C@H](C)CO)C[C@@H]1C | nt | 0 | 1 | nt | 2 | 24
Cc1nc(-c2ccc(C(=O)Nc3ccc(F)cc3)cc2)cs1 | -12 | -45 | -1 | -10 | 8 | -52
C[C@@H]1CCCCO[C@H](CN(C)Cc2ccccc2)[C@@H](C)CN([C@@H](C)CO)C(=O)c2cc(NS(=O)(=O)c3ccc(Cl)cc3)ccc2O1 | nt | 7 | 24 | nt | -10 | 75*
O=C(NCC[C@H]1CC[C@H](NC(=O)C2CCCCC2)[C@@H](CO)O1)Nc1ccc(Cl)cc1 | nt | -19 | -31 | nt | -2 | -20
Cc1nc(Nc2nc3ccccc3o2)nc(C)c1C(=O)Nc1ccc(F)cc1 | 11 | 10 | -14 | 3 | 4 | 5

Assay outcomes as filed in PubChem.
